High-throughput results deposited in PubChem by National Center for Advancing Translational Sciences (NCATS).
KDM5B inh = blocks human KDM5B histone demethylase activity. actives 2.6% (n = 220,000). KDM5B demethylase, FDH-coupled NADH fluorescence (FDH is formaldehyde dehydrogenase). Potency, µM (highest dose often 57.7 µM), most hits filed as inhibitors; active = well fitted inhibition curve with a large enough effect; inconclusive = small, poorly fitted or top-dose-only effect; inactive = no such curve, though single readings can be large or run the other way; also: potency is read from the fitted curve at half-maximal effect; 0% is about no effect; nearly all actives have a fitted effect of over 70% in size
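Here, H3K4me3 peptide (12.5 µM in substrate mix) is demethylated by KDM5BΔAP, 200 nM final, after 10 min compound exposure. Formaldehyde product is coupled through FDH (0.25 U/mL in mix) to NADH fluorescence; 30-min ΔRFU feeds dose-response curves.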
IP6K1 inh = blocks human inositol hexakisphosphate kinase 1. IP6K1 kinase, ADP-Glo luminescence, 2 h; hits give low values. activity change, % (series mostly up to about 58 µM). actives 0.81% (n = 140,000). AID 1645851; in the data active = activity change below about -25%; also: % is scaled to controls: 0 for no effect and ±100 for the full control effect
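ADP-Glo luminescence measures ADP made by human IP6K1 during a 2 h RT reaction with ATP/IP6 (mix at 1.3 mM/130 uM); top library doses 57.5 and 19.1 uM final.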
Starred values were filed as active, the others as inactive; i = inactive; u = inconclusive; x = no result shown. The list is not random: actives were taken first. Their share in the collection is about 2.8%.

SMILES | KDM5B inh | IP6K1 inh
Cc1ccc(OCc2nc(C3CCN(C(=O)Cc4cccc(F)c4)C3)no2)cc1 (centres undefined) | x | -5.9
CCN(CC)c1ccc(C(=O)NCc2nnc3ccc(-c4ccc(OC)cc4)nn23)cc1 | i | 4.1
Cc1oc2ncn(CC(C)C)c(=O)c2c1C(=O)NCCc1ccccc1 | i | 20.2
COc1ccccc1-c1cccc(CN2CCC(NC(=O)c3ccccc3C)CC2)c1 | x | 16.8
Cc1ccc(Nc2ccnc(N3CCC(C(=O)NCC4CCCO4)CC3)n2)cc1 (centres undefined) | x | -3.7
NC1=NC(c2ccc(O)cc2)n2c(nc3ccccc32)N1 (centres undefined) | i | x
Cc1ccccc1CN1CC[C@H](c2nnc(-c3ccc(N(C)C)cc3)o2)C1 | 31.6µM* | 16.1
CC1(COc2ccccc2)COc2ccc(C(=O)NC3CCC(O)CC3)cc2N1 (centres undefined) | 31.6µM* | 1.3
O=c1oc2ccc(Cl)cc2cc1-c1nc(-c2ccccc2)cs1 | i | x
O=C(N/N=C/c1ccsc1)c1ccc(Cl)cc1 | i | x
O=C(CN1CC(=O)NC1=O)NCc1ccc2[nH]c3c(c2c1)CCCCCC3 | 22.4µM* | 15.1
CCOc1ccc(NC(=O)CN(c2ccccc2OCC)S(=O)(=O)c2ccccc2)cc1 | i | 8.1
CC(NC(=O)COc1ccccc1)C(=O)N1CCN(c2ccccn2)CC1 (centres undefined) | 22.4µM* | -0.9
CCc1noc(-c2cccn3c(CNC(=O)c4cccc(C)c4)nnc23)n1 | 28.2µM* | 15.9
COc1ccccc1Nc1ccnc(N2CCCC(C(=O)NCc3ccc(F)cc3)C2)n1 (centres undefined) | x | 4.8
CCOc1ccccc1CN1CCNC(=O)C1CC(=O)NCc1ccco1 (centres undefined) | u | -4.4
COc1ccc(CSc2nc3ncccc3[nH]2)cc1 | i | 5.3
CC1(C)[C@H]2CC[C@@H](CNC(=O)c3cccc4[nH]ccc34)[C@@H]1C2 | 31.6µM* | 9.5
Cn1cc(CN2CCN(c3cnccn3)CC2)c(-c2ccc(C3CCCCC3)cc2)n1 | 28.2µM* | -1.0
Fc1ccc(CNc2ncncc2-c2nc(-c3ccccc3)no2)cc1 | u | -5.6
CC(C)C(=O)N[C@H]1[C@H](O)[C@H](O)C[C@@H]1c1ccc(N2CCOCC2)nc1 | 39.8µM* | -0.2
COc1ccccc1Nc1ccnc(N2CCC(C(=O)NCCSC)CC2)n1 | x | 16.6
COCCN1CCCC[C@]2(C[C@H](CO)[C@H](c3ccccc3)N2C(=O)CC2CCCC2)C1=O | x | -5.4
O=C(NCC(F)F)c1cc(Br)cn2ccnc12 | 39.8µM* | 6.0
CCN1C(=O)CCN(C(=O)c2ccnn2CC)CC12CCOCC2 | x | -11.1
SMILES | KDM5B inh | IP6K1 inh
CCc1noc(-c2cccn3c(CNC(=O)Cc4ccc(C)cc4)nnc23)n1 | 25.1µM* | 22.6
O=C(c1ccc(F)cc1)N1CCN(c2nccc(Nc3ccccc3Cl)n2)CC1 | x | 22.3
CC(=O)N[C@@H]1CN(S(=O)(=O)c2sccc2C)C[C@H]1c1ccc(C)o1 | i | 17.8
CC(C)CNC(=O)C(C)(C)Oc1nn(C(C)C)c2ccc(CN3CCOCC3)cc12 | 35.5µM* | 3.2
Cc1ccc(NC(=O)COc2cccc(F)c2)cc1OCc1cc(=O)n2c(ncn2C(C)C)n1 | i | x
Cc1ccc(Nc2ccnc(N3CCCC(C(=O)NCCc4ccccc4)C3)n2)cc1 (centres undefined) | x | -2.4
Cn1ncc(N2CCC(NC(=O)c3ccc4c(c3)OCO4)CC2)cc1=O | i | 37.4
CCCNC(=O)C12CC3CC(C1)CC(c1ccccc1)(C3)C2 | i | x
Cc1nn2c(c1-c1ccccc1-c1ccccc1)N(CCC(C)C)CCC2 | 6.31µM* | -9.0
CN1CCC(NC(=O)Cc2c[nH]c3ncc(-c4ccccc4)cc23)CC1 | 35.5µM* | -22.3
Cc1ccc(-c2cc(C(=O)O)c3ccccc3n2)o1 | i | x
C[C@]12CC[C@H](O)CC1=CCC[C@@H]2OC(=O)NCc1ccccc1 | x | 5.6
Cc1nn2c(NCCc3ncc[nH]3)cc(-c3ccccc3)nc2c1C | 31.6µM* | -0.9
COc1ccccc1-c1cnc(Nc2cccnc2)c2c1CCO2 | i | 11.0
Cc1oc2c(c1C(=O)NC1CCN(C)CC1)CN(Cc1ccc(F)cc1)CC2 | u | 0.9
COCCn1c(=O)c2c(n1Cc1ccccc1)CN(Cc1ccc(C(C)C)cc1)CC2 | u | -0.3
O=C(NCc1cccs1)c1cc(-c2ccc(F)cc2)c2nncn2n1 | x | 21.7
COCc1ccc2c(c1)c(OC(C)(C)C(=O)NCC1CCOCC1)nn2Cc1cccnc1 | i | -0.1
Cc1ccc(-c2cc(C(=O)N3CCOCC3)nn3cnnc23)cc1 | x | 14.5
O=C(NCc1ccccn1)c1nc2sccn2c1-c1ccncc1 | x | 5.4
C[N+]1(CC#Cc2ccc(C#CC[N+]3(C)CCCC3)cc2)CCCC1 | i | x
O=C(c1nc2sccn2c1-c1cccc(C(F)(F)F)c1)N1CCOCC1 | x | 12.6
CC1(COCC2CC2)COc2ccc(C(=O)NCc3ccncc3)cc2N1 (centres undefined) | u | 9.0
COc1ccccc1-c1cc(C(=O)NC2CCOCC2)c2cnn(C)c2n1 | x | -1.0
S=C(NCC(c1ccccc1)c1ccccc1)Nc1ccc(Cl)cc1 | i | x
SMILES | KDM5B inh | IP6K1 inh
COc1ncccc1-c1nccc2c(=O)cc(N3CCOCC3)oc12 | 39.8µM* | 11.8
c1ccc(CN2CCC[C@H]2c2nc(-c3ccnc(N4CCOCC4)c3)no2)cc1 | 35.5µM* | 4.3
N#Cc1cc2c(=O)n(CCCCN3CCCC3)ccc2[nH]c1=O | 28.2µM* | 23.8
Cn1cc(-c2nc(N3CCOCC3)cc3c2CN(CC2CC2)C3=O)cn1 | i | 10.2
COc1ccccc1-c1cccc(CN2CCC(NC(=O)c3ccc(F)cc3)CC2)c1 | x | 13.4
COc1ccc(NC(=O)CSc2nnc3scc(-c4ccc(Cl)cc4)n23)cc1 | i | 32.6
COc1ccc(Br)cc1C(=O)Nc1ccc2oc(-c3cccnc3)nc2c1 | u | 15.0
CCCc1noc(-c2ccn3c(CNC(=O)c4c(F)cccc4F)nnc3c2)n1 | 28.2µM* | 27.8
COc1ccc(F)cc1-c1ccc(CN2CCC(NC(=O)C(C)(C)C)C2)cc1 (centres undefined) | x | 0.6
CC(C)Oc1cccc2c1c(NC(=O)c1ccn(C)n1)nn2Cc1ccccc1 | 25.1µM* | 18.8
Cc1oc2c(c1C(=O)NCc1cccnc1)CN(Cc1ccc(F)cc1)CC2 | i | 6.5
O=C(c1cc(-c2cc(Cl)cc(Cl)c2)c2cccn2n1)N1CCN(Cc2ccccc2)CC1 | x | 10.6
CC1(C(=O)NCc2cccnc2)CCc2cnc(NCc3ccccc3)nc21 (centres undefined) | 31.6µM* | 0.9
C=CCNC(=S)NNC(=O)Nc1ccccc1 | i | x
